Assay results reported in PubChem BioAssay (Tox21).
“And” between values parts separate entries of the source, which are not always exact repeats. Equal values may be shown once. The source made the active and inactive calls. Where a call stands in place of a potency, no number is given. Calls follow the shape of the dose curve; as a rule, active = well fitted inhibition curve with a large enough effect in the repeat runs (not every such curve was filed as active); inconclusive = weak or mixed curves; inactive = flat fitted curve, though single readings scatter.
Potency is read from the fitted curve at half-maximal effect.

These molecules were tested against Thyrotropin-releasing hormone receptor (Homo sapiens) (UniProt P34981) (assay: qHTS assay to identify small molecule antagonists of the thyrotropin-releasing hormone receptor (TRHR) signaling pathway (AID 1346877)). Conditions: TRHR-HEK293, TRH-induced calcium fluorescence, antagonist mode; series mostly up to 51.3 µM.
Thyrotropin-releasing hormone receptor (Homo sapiens), sequence (P34981 whole entry, looked up): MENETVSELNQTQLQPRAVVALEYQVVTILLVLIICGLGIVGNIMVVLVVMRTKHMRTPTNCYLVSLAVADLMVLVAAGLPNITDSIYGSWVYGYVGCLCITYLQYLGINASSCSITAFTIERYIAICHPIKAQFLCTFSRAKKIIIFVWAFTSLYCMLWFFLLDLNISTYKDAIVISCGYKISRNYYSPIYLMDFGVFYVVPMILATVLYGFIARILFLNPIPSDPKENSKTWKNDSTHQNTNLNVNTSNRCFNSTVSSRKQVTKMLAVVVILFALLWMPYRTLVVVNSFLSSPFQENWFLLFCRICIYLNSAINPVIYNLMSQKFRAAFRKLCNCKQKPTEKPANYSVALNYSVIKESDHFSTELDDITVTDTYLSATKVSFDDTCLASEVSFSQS
Text: National Center for Advancing Translational Sciences [NCATS]
NIH Chemical Genomics Center [NCGC]
U.S. Environmental Protection Agency [EPA]
National Institutes of Environmental Health Sciences [NIEHS]
National Toxicology Program [NTP]
U.S. Food and Drug Administration [FDA]
Thyrotropin-releasing hormone (TRH) receptor (TRHR) is a G-protein-coupled receptor which binds the tripeptide thyrotropin releasing hormone. TRHR is found in the brain and, when bound by TRH, acts (through phospholipase C) to increase intracellular inositol trisphosphate. It plays a crucial role in the anterior pituitary where it controls the synthesis and secretion of thyroid stimulating hormone and prolactin. The TRHR-Hek293 assay is a cell-based assay, and it has the potential to screen G protein-coupled receptors. A compound/drug can either activate (agonist) or suppress (antagonist) GPCRs that can be monitored by levels of intracellular calcium. In this assay, the Tox21 10K compound library was screened to identify potential TRHR antagonists.
Tox21 Assay Protocol Summary:
The TRHR-Hek293 cells were dispensed at 1500cells/4uL/well in 1536-well black-clear bottom plates using a Multidrop dispenser. After the assay plates were incubated at a 37 C/5% CO2 incubator for 18 hours, 4 uL of Dye-Loading Solution was added to each well. The plates were incubated at 37 C for 2 hours. For agonist mode, 23 nL of compounds dissolved in DMSO, positive controls or DMSO only was transferred to the assay plate by a pin tool. The fluorescence intensity in the plates was measured using FDSS 7000EX kinetic plate reader for 3 min at 1 sec intervals. For antagonist mode, 23 nL of compounds dissolved in DMSO, positive controls or DMSO only was transferred to the assay plate by a pin tool. After 5 min incubation at room temperature, 1 uL of TRH was added on the top of the cell/compound mixtures to achieve a final agonist concentration of 1 nM. The fluorescence intensity in the plates was measured using FDSS 7000EX kinetic plate reader for 3 min at 1 sec intervals. Each test compound was measured at 15 concentrations and in triplicates.
In the case of `C#CC(O)CCC` (stereo not given), the Potency is reported as “inactive”. With `c1cc[nH]c1` the Potency was “inactive”. In the case of `CCCCCCCC(OC)OC`, the Potency is reported as “inactive”. For `Brc1ccccc1-c1ccccc1`, the Potency was “inactive”. In the case of `Cc1ccc(O)cn1`, the Potency is reported as “inactive”. `CCC(C)C(=O)OC` (stereo not given) was tested, and the Potency was “inactive”. In the case of `Clc1ccc(C(c2ccccc2Cl)C(Cl)Cl)cc1` (stereo not given), the Potency is reported as “inactive”. In the case of `O=Cc1ccc(F)cc1`, the Potency is reported as “inactive”. With `CCc1ccc(O)c(C(C)(C)C)c1` the Potency was “inactive”. With `CCCC(=O)OCC(COC(=O)CCC)OC(=O)CCC` the Potency was “inactive”. With `CCCC(O)C(O)CO` (stereo not given) the Potency was “inactive”. `CCOCOCC` was tested, and the Potency was “inactive”. In the case of `CNC(=O)c1cc(Oc2ccc(NC(=O)Nc3ccc(Cl)c(C(F)(F)F)c3)cc2)ccn1`, the Potency is reported as “inactive”. For `C/C=C/C(=O)C1=C(C)CCCC1(C)C`, the Potency was “inactive”. `CCCCCCCC/C=C/CCCOC(C)=O` was tested, and the Potency was “inactive”. `CCN=c1cc2oc3cc(NCC)c(C)cc3c(-c3ccccc3C(=O)OCC)c-2cc1C` was tested, and the Potency was 8.47 µM (active) and 10.7 µM (active). For `CCOCN(C(=O)CS(=O)(=O)O)c1c(C)cccc1CC`, the Potency was “inactive”. `COc1ccccc1OCCNCC(O)COc1cccc2[nH]c3ccccc3c12` (stereo not given) was tested, and the Potency was “inactive”. In the case of `CCCCCCCCCCc1ccccc1`, the Potency is reported as “inactive”. For `CCCN(CCc1cccs1)[C@H]1CCc2c(O)cccc2C1`, the Potency was “inactive”. `CN(C)c1ccc(N=Nc2ccccc2C(=O)O)cc1` was tested, and the Potency was “inactive”. With `O=C[C@H](O)[C@H](O)[C@H](O)CO` the Potency was “inactive”. With `CCN(CC)CCOC(=O)C1(C2CCCCC2)CCCCC1` the Potency was “inactive”. For `Nc1cc(Cl)c([N+](=O)[O-])cc1O`, the Potency was “inactive”. With `CC1CCCCN1CCCOC(=O)c1ccc(OC2CCCCC2)cc1` (stereo not given) the Potency was “inactive”. `Cc1ccc(CCn2c3c(c4cc(Cl)ccc42)CN(C)CC3)cn1` was tested, and the Potency was “inactive”. For `CC(=O)OC1CCCCC1`, the Potency was “inactive”. In the case of `C=CC/C=C/C/C=C/C/C=C/C`, the Potency is reported as “inactive”. With `OCCCCl` the Potency was “inactive”. For `CCCCCCCCCCCCCOP(=O)(O)O`, the Potency was “inactive”. With `CCCSS/C(CCO)=C(\C)N(C=O)Cc1cnc(C)nc1N` the Potency was “inactive”. For `CCOC(OCC)C(=O)c1ccccc1`, the Potency was “inactive”. With `CCCCCCS` the Potency was “inactive”. For `CCCCCCCCCC(=O)N(C)C`, the Potency was “inactive”. In the case of `O=C=NCc1cccc(CN=C=O)c1`, the activity, negative = inhibition is reported as 1.76% [at 10.5 µM] (inactive). For `O=C1C=CC(=O)N1c1ccccc1`, the Potency was “inactive”. With `CCc1cccc(CC)c1N(COC)C(=O)CS(=O)(=O)O` the Potency was “inactive”. With `O=S(=O)(O)c1cc(S(=O)(=O)O)c2ccc3c(S(=O)(=O)O)cc(S(=O)(=O)O)c4ccc1c2c43` the activity, negative = inhibition was -5.39% [at 10.5 µM] (inactive). With `C=CC(=O)OCC(O)COc1ccccc1` (stereo not given) the Potency was “inactive”. `CCO[Si](CCCSSSSCCC[Si](OCC)(OCC)OCC)(OCC)OCC` was tested, and the Potency was “inactive”.
